# Rows were chosen to be rich in hits. Some 2.2% of all compounds tested hit in one or more screens of this group.
# BaF3 parental: parental Ba/F3 cell viability inhibition, counter-screen for JAK2V617F inhibitor project, murine pro-B, CellTiter-Glo luminescence; CellTiter-Glo ATP luminescence; inhibition, % at 5.6 µM; actives 1.1% (n = 220,000); AID 1486, 2009;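 active = inhibition above a per-campaign cutoff, the mean inhibition of all tested compounds plus 3 SD, cut at about 27% in these data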;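 also: 0% = DMSO wells and 100% = JAK Inhibitor I control wells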
# KLF5 inh: KLF5 expression inhibitors, primary screen, DLD-1 cells, luminescence. actives 0.23% (n = 290,000). DLD-1 KLF5 promoter-luciferase reporter. inhibition, % at 5 µM;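 active = inhibition above a per-plate limit of that plate's mean compound inhibition plus 3 SD, cut at about 60% in these data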;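 also: 0% = DMSO wells and 100% = LY294002 at 200 µM; higher means less KLF5 promoter-driven luciferase light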
# IEC-6 cytotox: cytotoxicity in IEC-6 intestinal epithelial cells, primary screen, cytotoxicity control for KLF5 inhibitor project, cell-based, luminescence | AID 1825, 2009 | actives 0.78% (n = 290,000) | IEC-6 cytotoxicity, luminescence viability | inhibition, % at 5 µM;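 also: 0% = plate median of test compound wells and 100% = cytotoxic reference compound wells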
# aSyn 5UTR inh: MLPCN primary screen, SNCA 5' untranslated region. alpha-synuclein 5'UTR reporter, inhibitor activity. inhibition, % (tested at 7.5 µM). actives 0.82% (n = 300,000). AID 1813, 2009; in the data active = inhibition above about 60%;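 also: H4 neuroglioblastoma cells stably carrying SNCA 5'UTR luciferase fusion; 0% = DMSO wells and 100% = positive control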
# APP 5UTR inh: inhibitors of APP translation via 5'UTR reporter, primary screen, APP 5'UTR luciferase, SH-SY5Y cells | actives 0.82% (n = 190,000) | inhibition, % at 2 µM | SH-SY5Y APP 5'UTR-luciferase reporter, luminescence;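 active = inhibition above a set limit, derived from the sample mean plus 3 SD, cut at about 45% in these data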
# Ba/F3 V617F tox: reduced viability of JAK2V617F-dependent Ba/F3 cells, primary screen, JAK2V617F inhibitor project, cell-based, Ba/F3 EpoR-JAK2V617F, luminescence; AID 1446, 2008; inhibition, % at 5.6 µM; ATP luminescence; actives 1.1% (n = 220,000);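 active = inhibition above the campaign mean plus 3 SD over all tested compounds, cut at about 24% in these data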;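 also: cytokine-independent growth of Ba/F3 cells driven by EpoR plus mutant JAK2; 0% = DMSO-treated cells and 100% = JAK inhibitor I control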
# IEC-6 tox confirm: cytotoxic compounds in IEC-6 epithelial cells, confirmation, cytotoxicity control, cell-based, luminescence; shares compounds with IEC-6 cytotox; IEC-6 rat intestinal epithelial viability; inhibition, % at 5 µM; actives 63% (n = 1,900); AID 1907, 2009;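 also: 0% = vehicle and 100% = reference cytotoxic drug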
# Numbers without * were called inactive; ? = inconclusive; . = not tested or not shown. Rule as the data show it, unless noted: active = inhibition above about 22%; inactive = the rest.
SMILES,BaF3 parental,KLF5 inh,IEC-6 cytotox,aSyn 5UTR inh,APP 5UTR inh,Ba/F3 V617F tox,IEC-6 tox confirm
CSc1ccc(/C=N/Nc2cccc(C(=O)O)c2)cc1,2.3,-72.7,-8.2,.,8.5,0.8,.
O=[N+]([O-])c1ccc(/C=C/c2ccc3cccc(O)c3n2)cc1,.,-132.5,42.3*,-10.9,.,.,16.8
CCOc1ccc(-c2[nH]ncc2-c2ccc(OC)c(OC)c2)c(O)c1,58.6*,46.9,41.4*,.,69.7*,53.2*,50.3*
CCOCCCNC(=O)c1cc2c(=O)n(CC)c3ccccc3c2s1,.,-57.3,22.0*,-79.9,.,.,6.5
CN(C)S(=O)(=O)c1cccc(NC(=O)c2ccc(COc3ccccc3)cc2)c1,.,-30.2,-4.1,-11.1,.,.,.
Cc1ccc(O)c(C2=NNC(c3ccc(Cl)cc3)C2)c1 (stereo not given),4.3,-43.5,-9.7,-127.6,.,-4.8,.
CCOc1cccc2sc(N3CCN(C(=O)c4ccc5ncsc5c4)CC3)nc12,.,.,.,14.0,.,.,.
CCOc1ccccc1N1CC(O)=C(c2nc3ccccc3s2)C1=N,77.3*,57.0,55.5*,54.4,91.8*,82.5*,59.7*
NNC(=O)c1[nH]c2ccc([N+](=O)[O-])cc2c1-c1ccccc1,.,-3.0,91.3*,-0.7,.,.,-3.0
COc1ccc(/C=C/C(=O)c2cc(F)ccc2OC(=O)c2ccccc2)cc1OC,1.0,56.0,46.2*,67.1*,89.5*,-0.1,37.0*
CSc1ccc(S(=O)(=O)NCCCOC(C)C)cc1,4.5,-28.0,-5.4,20.5,-10.6,-0.2,.
O=[N+]([O-])c1ccc(N/N=C/c2cccnc2)cc1,.,-55.8,24.2*,-13.8,.,.,5.0
COc1cccc(COCC(O)CN2CCC(C(N)=O)CC2)c1 (stereo not given),.,-11.9,-6.0,-1.7,.,.,.
Cc1ccc(C)c(C(=O)CSc2nc3ccccc3c(=O)[nH]2)c1,8.4,3.1,44.0*,-3.7,-13.7,-0.1,48.0*
COc1ccc(-n2nnnc2-c2ccccc2)cc1,68.1*,37.6,51.7*,19.2,89.3*,79.6*,50.2*
COc1ccccc1-n1cnc2cc(NCc3ccccc3O)ccc21,2.3,-18.0,1.2,-26.0,.,1.6,.
CCC(CC)C1C(C#N)=C(N)Oc2n[nH]c(-c3ccccc3)c21 (stereo not given),1.2,-6.7,-0.6,-2.3,.,-3.4,.
CCCc1c(C)nn(C(=O)/C(C#N)=N/Nc2ccccc2[N+](=O)[O-])c1C,3.9,-24.1,-1.3,-33.8,-64.5,-1.7,.
Cc1cc(Cl)n2c(nc3ccccc32)c1C#N,29.1*,17.4,77.1*,88.7*,90.0*,75.6*,37.4*
NC(=O)c1ccc[n+](CC(=O)c2ccccc2)c1,26.9*,25.6,22.0*,-12.5,.,60.2*,-2.5
Cc1cc(C)c(C(=O)CSc2nc3ccccc3c(=O)[nH]2)cc1C,7.4,-54.0,71.0*,13.4,4.1,-1.8,51.6*
Cc1ccc(-c2nnn3c2nc(NCCc2ccc(S(N)(=O)=O)cc2)c2ccccc23)cc1,6.8,8.2,54.7*,-18.6,3.8,3.0,4.3
CCN(CC)CCCNC(=O)c1cc2c(=O)n(CC)c3ccccc3c2s1,.,-13.1,25.8*,-107.5,.,.,10.6
CCOC(=O)C1(Cc2cccc(OC)c2)CCCN(C(=O)CCN2CCCO2)C1 (stereo not given),.,-132.3,-3.2,-111.9,.,.,.
CC1(C)Cc2c(cnn2-c2ccc(F)cc2)C(NC(=O)CCN2CCCC2=O)C1 (stereo not given),.,-47.5,0.2,-49.3,.,.,.
SMILES,BaF3 parental,KLF5 inh,IEC-6 cytotox,aSyn 5UTR inh,APP 5UTR inh,Ba/F3 V617F tox,IEC-6 tox confirm
COc1cc2c(cc1OC)C(C(=O)NC(C)c1ccccc1)CC(=O)N2 (stereo not given),.,-40.2,1.3,7.3,.,.,.
CCn1c(/C=C/N(C(C)=O)c2ccccc2)[n+](CC)c2ccc(Cl)cc21,9.6,-13.5,1.6,-13.9,-10.6,-3.8,.
COc1ccccc1Nc1c2c(nc3ccccc13)CCC2,.,13.7,47.9*,19.4,.,.,30.9*
CC(=O)N1c2ccc(S(=O)(=O)N3CCCC(C(=O)NCc4ccccc4)C3)cc2CC1C (stereo not given),.,-19.6,5.4,-5.9,.,.,.
CCC(=O)c1ccc(OCC(=O)OCC(=O)N2CCc3ccccc32)cc1,.,.,.,7.6,.,.,.
CCc1ccc2oc(C(=O)N3CCN(c4ccccc4OC)CC3)cc(=O)c2c1,.,8.3,30.9*,-3.9,.,.,54.5*
CCOc1cc(CNc2ccc3c(c2)OCCO3)cc(Br)c1OCC,74.3*,6.7,83.1*,97.4*,94.7*,74.3*,53.2*
Cc1cc(Nc2ccccc2)nc(NCc2ccccc2)n1,15.5,-13.0,13.4,0.0,2.4,9.2,.
CCOC(=O)c1c(NC(=O)COC(=O)c2nc(Cl)ccc2Cl)sc(C(=O)NC)c1C,.,.,.,-0.7,.,.,.
CC1CCCN(C(=O)C2CCN(S(=O)(=O)c3ccc4c(c3)CC(C)N4C(=O)C3CC3)CC2)C1 (stereo not given),.,-19.7,-0.6,18.0,.,.,.
Cc1nc2cc(NC(=O)c3cccc(S(C)(=O)=O)c3)ccc2o1,.,-7.0,3.0,-35.7,.,.,.
COC(=O)c1ccccc1NC1=C/C(=N\S(=O)(=O)c2ccc(C(=O)O)cc2)c2ccccc2C1=O,.,-6.2,28.1*,3.1,.,.,12.9
Nc1nc(SCC(=O)Nc2ccc(OC(F)(F)F)cc2)[nH]c(=O)c1NC(=O)c1ccc(Br)o1,.,-25.8,-8.8,1.9,.,.,.
CCOC(=O)c1[nH]c(C)c(/C(O)=C2\C(=O)C(=O)N(CCCN3CCOCC3)C2c2cccs2)c1C (stereo not given),71.8*,32.9,58.7*,-34.3,.,69.7*,10.0
CCN(CC)CCNc1ccc(CO)c2sc3ccccc3c(=O)c12,47.3*,13.1,54.1*,-35.5,19.9,65.9*,63.6*
Cn1c(=O)c2cc(S(=O)(=O)Nc3cc(C(=O)O)cc(C(=O)O)c3)ccc2n(C)c1=O,5.8,-30.0,-7.7,-18.4,-7.8,-1.0,.
O=C(C(Cl)Cl)N1c2ccccc2OCC1c1ccccc1 (stereo not given),9.5,5.4,37.4*,-41.6,-1.8,5.8,15.2
O=C(CSc1cccc[n+]1[O-])Nc1ccccc1Oc1ccccc1,8.1,-10.3,23.5*,30.2,-5.9,3.4,6.1
Cc1ccc(-n2nc3c(=O)n(CC(=O)NC(C)CCc4ccccc4)nc(C)c3c2C)cc1 (stereo not given),.,-60.5,4.3,27.3,.,.,.
O=C(CSc1nnc(NC(=O)c2cccc(F)c2)s1)NC1CCCC1,.,-42.7,-0.7,-4.8,.,.,.
CCCCOc1ccccc1C(=O)NNC(=S)NC(=O)c1ccccc1[N+](=O)[O-],.,15.1,25.1*,16.0,.,.,6.7
COc1ccc(/C=N/NC(=O)CCn2cnc(-c3ccccc3)c2-c2ccccc2)cc1OC,63.1*,35.4,70.7*,3.8,79.7*,58.3*,45.9*
COC(=O)Nc1nc(-c2ccccc2)c(C(=O)c2ccccc2)s1,78.3*,53.0,84.3*,100.0*,95.3*,79.6*,56.5*
Cc1cccc(Nc2ncnc3ccc(Br)cc23)c1,10.0,5.1,42.4*,3.5,-11.6,7.1,41.9*
COc1ccccc1-n1cnc2cc(NCc3ccco3)ccc21,78.2*,55.7,79.6*,?,94.3*,73.6*,56.3*
Cc1cc(C)c(NC(=O)C2CCCO2)c(C)c1 (stereo not given),.,.,.,-24.2,.,.,.

# High-throughput results from PubChem.
